# Data from PubChem BioAssay.
# Activity calls are given as the source filed them. Unless noted, no rule for the calls is given here.
# Tests used:
# [1] = anti-His antibody binders, primary screen, artefact control for SMM control protein annotation, biochemical, small-molecule microarray, 635 nm fluorescence (AID 1128); conditions: anti-His Alexa647 antibody binding, higher = more signal;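 also: score merges feature fluorescence with signal-to-noise for each printed compound spot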
# [2] = system: Human papillomavirus type 1a E7 protein (residues 1-88); experiment: HPV1a E7 small-molecule binders, primary screen, biochemical, small-molecule microarray, residues 1-88, 635 nm (AID 1129); conditions: small-molecule microarray binding, fluorescence 635 nm; higher = more signal
# [3] = molecular target: Focal adhesion kinase 1 (Homo sapiens) (UniProt Q05397); experiment: small-molecule microarray binders of FAK, primary screen, biochemical, 635/667 nm fluorescence, BSA, DTT (AID 1130); conditions: PTK2 binding, 635 nm fluorescence, higher = more signal;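 also: composite of spot emission at 667 nm and signal to noise over triplicate slides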
# Sequence of Focal adhesion kinase 1 (Homo sapiens) (Q05397 whole entry, looked up): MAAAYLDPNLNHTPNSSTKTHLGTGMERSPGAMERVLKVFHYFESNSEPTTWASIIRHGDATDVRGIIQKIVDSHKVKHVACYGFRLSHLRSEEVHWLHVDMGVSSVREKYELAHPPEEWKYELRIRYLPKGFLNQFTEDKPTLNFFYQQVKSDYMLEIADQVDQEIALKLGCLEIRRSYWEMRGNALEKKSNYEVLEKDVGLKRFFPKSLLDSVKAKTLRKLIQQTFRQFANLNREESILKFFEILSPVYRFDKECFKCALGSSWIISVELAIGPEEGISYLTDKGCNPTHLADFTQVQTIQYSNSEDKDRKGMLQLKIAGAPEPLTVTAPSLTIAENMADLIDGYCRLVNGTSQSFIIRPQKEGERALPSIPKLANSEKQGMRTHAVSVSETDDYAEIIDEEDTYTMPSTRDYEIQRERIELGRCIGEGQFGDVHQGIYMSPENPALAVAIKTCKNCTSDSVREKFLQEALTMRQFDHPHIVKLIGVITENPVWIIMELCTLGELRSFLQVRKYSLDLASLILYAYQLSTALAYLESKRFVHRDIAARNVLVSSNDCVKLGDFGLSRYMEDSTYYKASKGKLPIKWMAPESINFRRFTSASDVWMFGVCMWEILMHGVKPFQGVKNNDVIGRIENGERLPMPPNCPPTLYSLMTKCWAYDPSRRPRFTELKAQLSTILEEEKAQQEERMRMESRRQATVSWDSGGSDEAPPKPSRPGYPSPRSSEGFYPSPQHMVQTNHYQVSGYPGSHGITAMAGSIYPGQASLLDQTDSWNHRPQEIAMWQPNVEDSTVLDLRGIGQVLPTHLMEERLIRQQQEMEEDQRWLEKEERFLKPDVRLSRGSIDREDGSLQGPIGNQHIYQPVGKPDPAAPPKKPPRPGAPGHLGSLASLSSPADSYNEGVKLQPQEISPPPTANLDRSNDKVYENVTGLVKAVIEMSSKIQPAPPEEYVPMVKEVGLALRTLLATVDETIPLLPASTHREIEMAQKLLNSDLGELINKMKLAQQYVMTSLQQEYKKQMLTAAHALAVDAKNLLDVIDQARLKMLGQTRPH
# [4] = system: Fibrinogen (Alexa647-labelled); experiment: fibrinogen binders on compound microarrays, profiling panel, artefact control for SMM control-protein annotation, biochemical, small-molecule microarray, 635/667 nm fluorescence (AID 1131); conditions: fibrinogen-A647 binding fluorescence, higher = more signal;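 also: z-score merges 667 nm fluorescence with per-spot signal-to-noise over triplicate slides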
# [5] = molecular target: Follistatin (Homo sapiens) (UniProt P19883); experiment: follistatin binders on small-molecule microarrays, primary screen, biochemical, small-molecule microarray, 635/667 nm fluorescence (AID 1132); conditions: FST binding, 635 nm fluorescence, higher = more signal
# Sequence of Follistatin (Homo sapiens) (P19883 whole entry, looked up): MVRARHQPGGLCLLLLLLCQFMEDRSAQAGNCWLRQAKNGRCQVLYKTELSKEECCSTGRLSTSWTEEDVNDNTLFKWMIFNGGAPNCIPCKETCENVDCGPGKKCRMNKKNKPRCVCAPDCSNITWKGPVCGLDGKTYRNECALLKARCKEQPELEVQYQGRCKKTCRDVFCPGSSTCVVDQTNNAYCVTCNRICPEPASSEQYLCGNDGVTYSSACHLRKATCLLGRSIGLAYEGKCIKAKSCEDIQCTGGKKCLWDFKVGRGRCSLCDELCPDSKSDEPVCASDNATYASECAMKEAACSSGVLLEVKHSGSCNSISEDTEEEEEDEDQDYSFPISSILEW
# [6] = molecular target: Fibroblast growth factor 2 (Homo sapiens) (UniProt P09038); experiment: FGF2 binders on small-molecule microarrays, primary screen, biochemical, small-molecule microarray, 635/667 nm fluorescence (AID 1133); conditions: small-molecule microarray binding, FGF2, fluorescence 635/667; higher = more signal
# Sequence of Fibroblast growth factor 2 (Homo sapiens) (P09038 whole entry, looked up): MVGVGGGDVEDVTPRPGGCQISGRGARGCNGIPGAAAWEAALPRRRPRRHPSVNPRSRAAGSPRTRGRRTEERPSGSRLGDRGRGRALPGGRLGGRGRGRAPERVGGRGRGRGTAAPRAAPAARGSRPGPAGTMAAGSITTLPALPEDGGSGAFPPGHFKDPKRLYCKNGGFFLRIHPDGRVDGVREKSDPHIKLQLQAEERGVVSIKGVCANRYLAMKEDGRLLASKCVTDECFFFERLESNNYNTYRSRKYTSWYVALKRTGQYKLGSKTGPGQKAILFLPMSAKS
# [7] = mitochondrial membrane potential change in A549 cells, profiling panel, cell-based, JC-1 fluorescence, basal, 24 h, 100 nL (AID 1138); conditions: higher = more signal;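 also: A549 lung adenocarcinoma cells under basal conditions with no added stimulus; test concentration not given here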
# [8] = system: Lefty1; experiment: Lefty1 binders on small-molecule microarrays, primary screen, biochemical, small-molecule microarray, 635/667 nm fluorescence (AID 1139); conditions: small-molecule microarray binding, fluorescence 635/667; higher = more signal
# [9] = system: wheat germ agglutinin (Triticum aestivum), Alexa647-labelled; experiment: wheat germ agglutinin binders on compound microarrays, profiling panel, artefact control for SMM control-protein annotation, biochemical, small-molecule microarray, 635/667 nm fluorescence (AID 1140); conditions: WGA-A647 binding, 635 nm fluorescence, higher = more signal;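 also: score merges 667 nm feature emission with signal to noise over triplicate slides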
# [10] = molecular target: Luciferin 4-monooxygenase (Photinus pyralis) (UniProt P08659); experiment: firefly luciferase enzyme inhibitors, primary screen, biochemical, luminescence, purified enzyme, 2006 set (AID 1141); conditions: SteadyGlo luminescence, 30 min, higher = more signal, called active from +8 up or from −8 down;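 also: cell-free assay with purified firefly luciferase at 100 ng per well in PBS; test concentration not given here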
# Sequence of Luciferin 4-monooxygenase (Photinus pyralis) (P08659 whole entry, looked up): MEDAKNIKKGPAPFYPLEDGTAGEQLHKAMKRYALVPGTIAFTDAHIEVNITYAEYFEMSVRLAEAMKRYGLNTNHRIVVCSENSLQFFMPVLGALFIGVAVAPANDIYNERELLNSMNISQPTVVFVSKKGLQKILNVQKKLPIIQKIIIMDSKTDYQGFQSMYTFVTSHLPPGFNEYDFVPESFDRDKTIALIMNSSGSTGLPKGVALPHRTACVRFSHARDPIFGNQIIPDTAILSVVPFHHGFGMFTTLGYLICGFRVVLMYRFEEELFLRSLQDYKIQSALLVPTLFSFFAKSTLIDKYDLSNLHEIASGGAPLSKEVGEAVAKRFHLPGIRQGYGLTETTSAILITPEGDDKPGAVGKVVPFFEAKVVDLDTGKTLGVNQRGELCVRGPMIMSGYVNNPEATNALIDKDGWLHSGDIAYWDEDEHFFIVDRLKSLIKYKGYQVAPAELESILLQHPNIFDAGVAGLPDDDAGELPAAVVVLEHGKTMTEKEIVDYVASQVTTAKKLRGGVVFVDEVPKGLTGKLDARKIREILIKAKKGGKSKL
# [11] = system: Wnt5a (protein binding on small-molecule microarray); experiment: Wnt5a binders on small-molecule microarray, primary screen, biophysical, 635/667 nm fluorescence (AID 1142); conditions: 635 nm fluorescence, higher = more signal;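 also: fluorescence read at 667 nm with signal to noise per printed feature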
# [12] = cell viability in Huh7 cells, primary screen, cytotoxicity control for HCV replication inhibitor project, CellTiter-Glo luminescence, basal, 48 h (AID 1143); conditions: Huh7 HCV replicon, higher = more signal, called active from +8 up or from −8 down;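 also: Huh7 hepatoma cells carrying a hepatitis C replication reporter with no stimulus; test concentration not given here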
# [13] = P. aeruginosa biofilm formation inhibitors, primary screen, PAO1 strain, BacTiter-Glo luminescence, LB-PBS (AID 1144); conditions: 12 h, higher = more signal
# [14] = CREB reporter modulators without forskolin, primary screen, cell-based, PC12, CRE-LacZ reporter, unstimulated (AID 1145); conditions: no forskolin, luminescence, 4.5 h, higher = more signal, called active from +8 up or from −8 down
# [15] = CREB reporter modulators under forskolin, primary screen, cell-based, PC12, CRE-LacZ reporter, forskolin-stimulated (AID 1146); conditions: luminescence, 4.5 h, higher = more signal, called active from +8 up or from −8 down;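 also: PC12 cells with 6xCRE LacZ reporter stimulated by forskolin 10 µM; beta-galactosidase reporter signal reflecting CREB driven transcription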
# [16] = molecular target: Streptavidin (Streptomyces avidinii) (UniProt P22629); experiment: streptavidin binders on small-molecule microarray, primary screen, artefact control for SMM compound annotation, biophysical, 635/667 nm fluorescence (AID 1147); conditions: streptavidin binding, higher = more signal;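 also: signal reflects streptavidin binding to arrayed compounds as a control protein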
# Sequence of Streptavidin (Streptomyces avidinii) (P22629 whole entry, looked up): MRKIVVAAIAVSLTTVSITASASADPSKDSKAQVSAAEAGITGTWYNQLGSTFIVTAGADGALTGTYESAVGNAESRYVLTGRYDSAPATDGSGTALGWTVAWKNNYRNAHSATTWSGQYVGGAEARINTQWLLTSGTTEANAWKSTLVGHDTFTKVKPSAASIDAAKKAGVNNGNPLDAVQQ
# [17] = small-molecule binders of probe aInhba, primary screen, biochemical, small-molecule microarray, 635/667 nm fluorescence (AID 1148); conditions: higher = more signal;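 also: score merges 667nm spot fluorescence with signal-to-noise for antibody binding to printed compounds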
# [18] = molecular target: Torsin-1A (Homo sapiens) (UniProt O14656); experiment: torsin A binders from cell lysate, primary screen, small-molecule microarray, wild-type, 635/667 nm (AID 1149); conditions: COS7 hTOR1A-WT lysate, 635 nm fluorescence, higher = more signal
# Sequence of Torsin-1A (Homo sapiens) (O14656 whole entry, looked up): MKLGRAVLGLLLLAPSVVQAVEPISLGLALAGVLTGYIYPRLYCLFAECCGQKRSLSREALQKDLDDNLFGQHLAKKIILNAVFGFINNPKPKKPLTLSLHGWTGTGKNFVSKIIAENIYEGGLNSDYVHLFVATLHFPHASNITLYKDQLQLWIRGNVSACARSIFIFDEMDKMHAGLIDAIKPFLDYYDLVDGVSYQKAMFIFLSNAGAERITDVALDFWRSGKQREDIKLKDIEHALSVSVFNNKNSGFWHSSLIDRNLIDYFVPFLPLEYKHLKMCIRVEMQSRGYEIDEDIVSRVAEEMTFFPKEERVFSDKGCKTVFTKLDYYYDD
# [19] = molecular target: Torsin-1A (Homo sapiens) (UniProt O14656); experiment: small-molecule binders of mutant TOR1A in lysate, primary screen, cell lysate, small-molecule microarray, COS7 lysate, 635/667 nm fluorescence (AID 1150); conditions: COS7 hTOR1A mutant lysate, 635 nm fluorescence, higher = more signal;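 also: score pools 667 nm emission and signal to noise measuring lysate protein binding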
# [20] = system: Sonic hedgehog protein (Shh); experiment: small-molecule binders of Shh protein, primary screen, biochemical, small-molecule microarray, 635/667 nm fluorescence (AID 1151); conditions: small-molecule microarray binding, 635 nm fluorescence; higher = more signal;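 also: Shh protein binding to compounds spotted on small-molecule microarray slides; score combines spot fluorescence intensity with signal-to-noise across triplicate slides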
Structure (SMILES),composite z-score [1],composite z-score [2],composite z-score [3],composite z-score [4],composite z-score [5],composite z-score [6],z-score [7],composite z-score [8],composite z-score [9],z-score [10],composite z-score [11],z-score [12],z-score [13],z-score [14],z-score [15],composite z-score [16],composite z-score [17],composite z-score [18],composite z-score [19],composite z-score [20]
C[C@]12C(=O)N(CCCCCCO)[C@@H]3C(=O)N(c4ccc(Cl)cc4)CC=CC31O[C@@H]1/C=C\CCCOC(=O)C12 (stereo not given in full),0.0039,-0.401,0.657,-2.42,-0.448,-1.12,0.846,-0.408,0.608,-1.64 (inactive),-0.143,-0.0337 (inactive),-1.5 (inactive),0.0686 (inactive),-0.475 (inactive),-0.781,-0.104,-1.38,-0.825,0.128
CCOC(=O)C[C@H]1[C@H](OC(=O)Cc2ccc3c(c2)OCO3)[C@@H](NC(=O)Cc2ccc(OC)cc2)c2cc(OCCCO)ccc2N1C(=O)c1ccccc1,0.0506,0.814,0.668,0.511,0.41,0.251,1.57,0.389,0.956,-0.566 (inactive),0.194,-0.0801 (inactive),-0.112 (inactive),0.222 (inactive),-0.377 (inactive),0.421,-0.103,-0.334,0.426,0.528
CC(C)(C)OC(=O)CC[C@]1(C(=O)NCCN2CCOCC2)N=C(c2ccc(OCCCO)cc2)O[C@H]1c1ccccc1N=[N+]=[N-],2.11,1.15,0.782,1.04,0.283,-0.104,0.669,-0.595,1.33,-10.8 (active),0.191,-0.616 (inactive),0.145 (inactive),0.872 (inactive),-0.55 (inactive),0.615,0.367,0.0272,1.28,-0.299
O=C(O)[C@H](Cc1ccccc1)n1cc(-c2ccccn2)nn1,0.908,0.585,0.19,0.919,0.676,0.0069,-0.47,0.5,0.425,1.01 (inactive),0.0676,-0.437 (inactive),-0.0406 (inactive),0.688 (inactive),-0.377 (inactive),0.303,-0.0645,0.307,0.407,0.506
COC1(C)CN(Cc2ccccc2Br)[C@H](/C=C/c2ccccc2)[C@H](Cc2ccccc2)O1 (stereo not given in full),0.258,-0.561,0.106,-0.291,-0.598,-0.375,0.267,0.0787,0.0565,-0.238 (inactive),-0.243,-0.391 (inactive),-0.198 (inactive),1.93 (inactive),0.874 (inactive),-0.332,-0.0719,-0.558,0.357,-0.191
C=C(C(=O)CC[C@H](OC(=O)c1cccnc1)c1cccc(OCCO)c1)C(C)C,0.0024,-0.498,-0.136,-0.744,-1.01,-0.464,0.838,0.0695,-0.168,-0.894 (inactive),-0.13,-1.04 (inactive),-0.285 (inactive),17.7 (active),-0.464 (inactive),0.0502,-0.0719,1.17,-0.206,0.389
CC(C)N1C(=O)[C@@]2(c3ccc([N+](=O)[O-])cc3)CC(=O)N(C3CCCCC3)[C@@H]2c2ccc(CO)cc21,0.111,-0.695,-0.0713,-0.387,1.03,0.356,-0.24,0.297,-0.246,1.1 (inactive),-0.0311,-0.311 (inactive),-1.16 (inactive),-0.464 (inactive),-0.144 (inactive),-0.196,-0.045,-0.36,-0.123,1.02
COCCOC(=O)N1C(=O)[C@@]2(c3cc(C#CC4(O)CCCCCC4)ccc31)[C@H](c1ccccc1OCCO)N1[C@H](c3ccccc3)[C@H](c3ccccc3)OC(=O)[C@H]1[C@@H]2C(N)=O,1.47,1.18,0.639,0.872,1.41,1.51,-1.68,1.56,1.02,-0.927 (inactive),0.448,-6.31 (inactive),0.754 (inactive),0.245 (inactive),0.0169 (inactive),0.421,-0.0494,0.749,0.761,1.97
C=CC[C@@H](OC(=O)Nc1ccc(OC)cc1)c1ccc(OCCO)cc1,-0.662,-0.646,-0.676,-3,-0.787,-1.6,-0.371,-0.999,-0.262,-5.18 (inactive),-1.2,-2.05 (inactive),-0.542 (inactive),1.29 (inactive),0.0646 (inactive),-1.21,-0.237,-3.71,-3,-0.49
C=CC[C@@]1(C(=O)O)N=C(c2ccc(OCCCO)cc2)O[C@@H]1c1ccccc1,3.53,1.15,0.3,-0.184,-0.759,-0.893,0.959,-0.726,1.27,-0.171 (inactive),1.45,0.0076 (inactive),-0.385 (inactive),-0.491 (inactive),-1.2 (inactive),-1.72,-0.231,4.37,4.32,-0.198
C[C@]1(C(=O)NC2CC2)c2ccccc2C(=O)N(Cc2ccc(OC(F)(F)F)cc2)[C@H]1c1ccc(CO)cc1,-0.725,0.722,0.576,-0.796,-0.239,0.0672,1,-0.858,-1.5,0.371 (inactive),-0.0135,-0.0474 (inactive),0.244 (inactive),1.64 (inactive),-0.103 (inactive),-0.825,0.152,0.398,0.398,-0.379
